Rab9 prom act – activates the Rab9 promoter; Huh7 Rab9 promoter-luciferase reporter, luminescence, 24 h; Potency, µM (series often up to 9.22 µM), without a hit: at the top dose activation, negative = inhibition, actives largely listed as activators; 320,000 compounds, 2.8% hits; AID 485297; further: % of control where 0% means no effect; nearly all actives have a fitted effect of over 60% in size
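Promoter activation is measured as luciferase luminescence in Huh7 cells stably transfected with a Rab9 promoter–luciferase construct, following 24 h compound exposure at 37 °C and 10 min reagent incubation at ambient temperature.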
SMN2 splice up – enhancers of SMN2 splice variant expression. HEK293 SMN2-luciferase splicing reporter, luminescence, 30-36 h. Potency, µM (doses to about 46.1 µM), for the others: at the top dose activity change, positive = activation, usual class: activators. 210,000 compounds, 2.8% hits; further: % of control where 0% means no effect; nearly all actives have a fitted effect of over 55% in size
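qHTS luciferase splicing reporter: luminescence rises when SMN2 exon 7 is included in transfected HEK293 cells. Compound exposure lasted 30-36 h at 37C, with 4.5 mM final sodium butyrate as control, followed by a ONE-Glo read.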
ELG1 genotox – induces genotoxicity in HEK293T cells with luciferase-tagged ELG1 | HEK293T ELG1-luciferase reporter, luminescence, 16 h | Potency, µM (top dose mostly 46 µM), for the others: at the highest dose activity change, positive = activation, most hits filed as activators | 330,000 compounds, 1.3% hits | AID 504466; further: % of control where 0% means no effect; nearly all actives have a fitted effect of over 60% in size
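DMSO vehicle served as control against compound-treated ELG1-luciferase HEK293T cells; exposure lasted 16 hr at 37 °C and 5% CO2, followed by ONE-Glo luminescence detection after 30 min.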
ELG1 repair inh – ELG1-dependent DNA repair inhibition | 330,000 compounds, 2.3% hits | Potency, µM (series often up to 46.1 µM), inactives show top-dose activity change, negative = inhibition, most hits filed as inhibitors | HEK293T ELG1-luciferase reporter, luminescence, 16 h; DNA damage induced by 5-fluorouridine | AID 504467; further: on the % scale 0 is the no-effect control and ±100 the full control effect; nearly all actives have a fitted effect of over 55% in size
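Quantitative HTS, concentration-response format. 2,000 cells/well co-treated with 5-fluorouridine and compound, 16 hr in 5% CO2 at 37 °C; ONE-Glo luminescence read after 30 min.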
FLuc modulator – firefly luciferase modulation, counter-screen for miR-21 project. P08659. purified FLuc, Km substrates, luminescence inhibition. Potency, µM (doses to about 57.5 µM), inactives show at the highest dose activity change, negative = inhibition, actives largely listed as inhibitors. 360,000 compounds, 6.9% hits;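 further: plate controls were vehicle for no effect and reference inhibitor for full effect; nearly all actives have a fitted effect of over 55% in size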
Target sequence (P08659 whole entry, looked up): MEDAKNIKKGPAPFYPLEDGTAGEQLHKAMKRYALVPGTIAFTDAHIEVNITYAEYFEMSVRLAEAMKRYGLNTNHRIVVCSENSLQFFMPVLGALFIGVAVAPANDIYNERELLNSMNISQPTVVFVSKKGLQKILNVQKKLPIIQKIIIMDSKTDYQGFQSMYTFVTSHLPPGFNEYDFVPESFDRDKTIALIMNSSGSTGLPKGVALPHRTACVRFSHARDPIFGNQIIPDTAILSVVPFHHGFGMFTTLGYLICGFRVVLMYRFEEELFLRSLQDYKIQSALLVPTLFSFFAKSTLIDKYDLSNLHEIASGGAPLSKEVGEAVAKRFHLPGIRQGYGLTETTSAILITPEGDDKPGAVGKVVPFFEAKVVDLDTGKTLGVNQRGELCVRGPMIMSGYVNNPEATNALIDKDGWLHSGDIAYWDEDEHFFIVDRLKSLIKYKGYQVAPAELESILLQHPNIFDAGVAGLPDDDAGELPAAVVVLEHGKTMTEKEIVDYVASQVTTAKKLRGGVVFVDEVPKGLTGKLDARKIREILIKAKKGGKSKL
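Biochemical qHTS of compounds, final roughly 60 µM downward over six points, against 10 nM purified firefly luciferase using Km concentrations of substrates (10 uM D-luciferin, 10 uM ATP) in Tris acetate pH 7.5 buffer; luminescence output.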
NPC1 promoter act – activates the NPC1 promoter | 320,000 compounds, 2.4% hits | Potency, µM (series often up to 9.22 µM), inactives show at the top dose activation, hits mostly activators | Huh7 NPC1 promoter luciferase reporter, 24 h; further: % of control where 0% means no effect; nearly all actives have a fitted effect of over 60% in size
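Stably transfected Huh7 (NPC1 promoter→luciferase), 1500 cells/well in Opti-MEM + 10% FBS, 2 h settle, then compound 24 h at 37 °C. Luminescence after 10 min with Amplite reagent.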
* = called active by the depositor; ? = inconclusive; · = not tested or not shown. This is a sample that favours compounds with a hit; in the whole collection about 9.3% have one here. The call rests on the fitted dose curve; in most records, active means well fitted curve in the direction sought with a large enough effect; inconclusive means small, poorly fitted or top-dose-only effect, or another doubt; inactive means no such curve, though single readings can be large; an effect the other way counts as inactive or inconclusive. Potency means the concentration at half of the fitted maximal effect.

SMILES | Rab9 prom act | SMN2 splice up | ELG1 genotox | ELG1 repair inh | FLuc modulator | NPC1 promoter act
Cc1ccc(S(=O)(=O)c2cc3cc(C(=O)Nc4ccc(C)cc4C)ccc3oc2=O)cc1 | · | 10% | · | · | -2% | ·
O=C(O)c1cc(N/N=C/c2cccc3ccccc23)ccc1Cl | 1.4µM* | · | ? | ? | 7.6µM* | 0.79µM*
CC(Sc1ncccn1)C(=O)Nc1ccc2c(c1)OCCO2 (stereo not given) | 17% | · | 7% | ? | -20% | 2%
O=C1Nc2ccccc2/C1=C/c1cccnc1 | -1% | 12% | 4% | -6% | -7% | -11%
Clc1ccc(Oc2nc(Oc3ccc(Cl)cc3)nc(N3CCOCC3)n2)cc1 | -1% | 2% | -7% | -6% | 4% | -2%
COc1ccccc1Sc1nc(-c2ccccn2)ncc1OC | -3% | -81% | -11% | 23µM* | -1% | 19%
C/C=C/c1c(F)c(F)c(Oc2ccc(C(=O)O)cc2)c(F)c1F | 17% | 2% | 7% | 1% | 2% | 1%
O=C(Nc1ccc(O)cc1)c1ccccc1OCc1ccccc1 | 1% | · | 0% | ? | -20% | 0%
COc1ccc(Nc2ccnc3ccccc23)cc1 | 13% | -6% | -14% | 16µM* | -17% | 12%
COc1ccccc1NS(=O)(=O)c1cccc(C(=O)NNC(=O)c2ccc(O)c(Cl)c2)c1 | 0% | · | 1% | 9% | 5% | 0%
COC(=O)CSc1n[nH]c(-c2ccncc2)n1 | -5% | -2% | -3% | 12% | 1% | 0%
COc1ccc2cc(CCC(C)=O)ccc2c1 | ? | 13µM* | · | · | ? | ?
COc1ccccc1CNC(=O)c1ccc2c(=O)n3c(nc2c1)CCCCC3 | 0% | · | -9% | -9% | 2% | 2%
Cc1cc(C)nc(Nc2n[nH]c(-c3ccccc3Cl)n2)n1 | ? | 14µM* | ? | ? | 6.7µM* | ?
Clc1ccc(-n2cc(COCc3ccccc3)nn2)cc1 | 0.89µM* | 13µM* | ? | ? | 1.9µM* | 0.89µM*
CCCCc1ccc(-c2ccc(C)cc2O)nc1 | 0.63µM* | 22µM* | 1.5µM* | ? | 0.43µM* | 0.5µM*
Cc1cccc(OCC(=O)NCc2cc(C)nc3ccccc23)c1 | 1% | -47% | -4% | 15µM* | -6% | -8%
CCOC(=O)N1CCN(C(=O)COc2ccc(Br)cc2Cl)CC1 | 0% | 1% | 3% | -8% | -1% | 0%
CCn1c(SCC(=O)c2ccccc2)nc2sc3c(c2c1=O)CCN(C)C3 | 16% | · | 6% | ? | -15% | -1%
COc1ccc(-n2ncc3c(NCCCN4CCOCC4)ncnc32)cc1 | ? | -2% | 9.2µM* | ? | 11µM* | ?
CC(=O)c1c(C)oc2c1C(=O)c1ccccc1C2=O | -24% | · | -11% | 12µM* | -1% | -2%
O=C(O)c1cc(NN=C2c3ccccc3-c3ccccc32)ccc1Cl | 0% | · | 1% | ? | ? | -3%
Cc1ccsc1C(=O)Nc1ccc(OCc2ccccc2)cc1 | 1.1µM* | · | ? | ? | 1.5µM* | 1.6µM*
CCOC(=O)C1=C(C)NC(C)=C(C(=O)OCC)C1C(=O)OCC(=O)NC1CCCCC1 | · | · | -5% | 10µM* | · | ·
CCc1nc2cc3sc(CC)nc3cc2s1 | 2µM* | · | 9.2µM* | ? | 8.5µM* | 3.5µM*
SMILES | Rab9 prom act | SMN2 splice up | ELG1 genotox | ELG1 repair inh | FLuc modulator | NPC1 promoter act
Cc1cc(C(=O)NCc2ccccc2)c(=O)[nH]c1C | 10% | 4% | ? | ? | -14% | -2%
Cc1nc(Nc2ccc(C(=O)O)cc2)sc1-c1ccccc1 | ? | · | ? | ? | 0.17µM* | 1.3µM*
c1ccc2c(c1)CCCN2c1nc(N2CCOCC2)nc(N2CCOCC2)n1 | -8% | · | -7% | 8.2µM* | 0% | -5%
NC(=O)c1nsc(C(=O)N(c2ccccc2)C(C(=O)NC2CCCC2)c2cccs2)c1N (stereo not given) | 1% | · | 12% | ? | -1% | -6%
CCOC(=O)N1CCc2[nH]c3ccc(C)cc3c2C1 | -3% | -36% | 19% | ? | ? | -8%
O=C1c2cccc3cccc(c23)C(=O)N1CCc1ccccc1 | ? | 14µM* | 4% | ? | 13µM* | 26%
CCOc1ccc2nc(NC(=O)CSc3ccc(Cl)cc3)sc2c1 | 2% | 8% | 25% | 3% | ? | 2%
COc1ccc(NS(=O)(=O)c2ccc(C)c(NC(=O)C3CCCO3)c2)cc1 (stereo not given) | -1% | · | 1% | -3% | · | -1%
COC(CNC(=O)c1cnn2c(C)c(Cc3ccccc3)c(C)nc12)OC | -8% | -25% | -4% | ? | -4% | 0%
Cc1ccc(C(=O)O)cc1S(=O)(=O)N1CCC(C(=O)O)CC1 | 0% | 11µM* | -1% | -2% | 1% | 0%
CCOC1(OCC)C(c2ccc(N)cc2)C(C#N)(C#N)C1(OCC)OCC (stereo not given) | -2% | -13% | -1% | -1% | 5% | -1%
NS(=O)(=O)c1ccc(-c2ccc(/C=N/Nc3ccc(C(=O)O)cc3)o2)cc1 | 1% | · | 10% | ? | 7.6µM* | 5%
CC(C)c1cc(-c2nc(-c3ccccc3)no2)n[nH]1 | · | · | · | · | 1.7µM* | ·
CC(C)n1ncc2c(C(=O)N3CCN(c4ccc(F)cc4)CC3)cc(-c3ccccc3)nc21 | -1% | · | -2% | ? | -1% | -2%
O=C(NCCN1C(=O)S/C(=C\c2ccc(Cl)c(Cl)c2)C1=O)c1cnccn1 | 0% | · | 0% | -2% | 0% | 1%
COc1ccc(OC)c(Nc2nc3ccc(C)cc3n3cnnc23)c1 | 3% | · | -15% | 8.2µM* | -16% | 6%
O=C(N/N=C/C=C\c1ccco1)c1ccccn1 | 9% | · | ? | ? | ? | ?
CNC(=O)c1c(Br)cnn1-c1ccc(C)cc1 | 3.2µM* | · | ? | ? | 7.6µM* | 2.8µM*
CN1CCN(S(=O)(=O)c2ccc(-c3ccc(S(=O)(=O)N4CCN(C)CC4)cc3)cc2)CC1 | 10% | -27% | ? | 8% | 1% | -1%
NCCCCC(NC(=O)C1CCCN1C(=O)C1CSSCC(N)C(=O)NC(Cc2ccc(O)cc2)C(=O)NC(Cc2ccccc2)C(=O)NC(CCC(N)=O)C(=O)NC(CC(N)=O)C(=O)N1)C(=O)NCC(N)=O (stereo not given) | -1% | -14% | 0% | 1% | 2% | -5%
CCOc1ccc2nc(N3CCCC(C(=O)NCC4CCCO4)C3)sc2c1 (stereo not given) | ? | · | 13% | ? | 4.8µM* | ?

Screening data (PubChem BioAssay)
